Assay outcomes from PubChem.
ATXN viability: cell viability loss in ATXN counter-screen; actives 0.49% (n = 400,000); S2 cells (HEK-293 line with an ATXN2-luciferase reporter) viability, CellTiter-Fluor protease fluorescence, 24 h; Potency, µM (highest dose often 56.7 µM), usual class: cytotoxic; also: nearly all actives have a fitted effect of over 40% in size
TGFb inhibitor: blocks TGF-b signaling | HepG2 CAGA-GFP TGF-b/SMAD3 reporter, GFP fluorescence, 18 h; TGF-beta stimulated, 500 pg/mL final | Potency, µM (doses to about 46.1 µM), for inactives: at the top dose activity, negative = inhibition, actives largely listed as inhibitors | actives 1.2% (n = 410,000); also: % is scaled to controls: 0 for no effect and ±100 for the full control effect; nearly all actives have a fitted effect of over 65% in size
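Using HEPG2 CAGA-GFP reporter cells at 1000 cells/well, we pinned test compounds, stimulated with recombinant TGF-beta (500 pg/mL final) and measured total well GFP after 18 h.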
ATXN2 expr inh: inhibitors of ATXN2 expression; HEK-293 ATXN2-luciferase reporter, luminescence, 24 h; Potency, µM (top dose mostly 57 µM), for inactives: at the highest dose activity change, negative = inhibition, usual class: inhibitors; actives 0.72% (n = 360,000); AID 1745845; also: % is scaled to controls: 0 for no effect and ±100 for the full control effect; nearly all actives have a fitted effect of over 55% in size
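ATXN2-luciferase reporter cells (luciferase flanked by upstream and downstream ATXN2 gene portions) were treated 24 h at 37 °C with compounds at up to 57 uM. SteadyGlo luminescence gave expression; GF-AFC fluorescence gave viability.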
HepG2 viability: HepG2 cytotoxicity, counter-screen for TGF-b inhibitors. HepG2 CAGA-GFP viability, ATP luminescence, 18 h. Potency, µM (doses to about 46.1 µM), inactives show at the top dose activity change, negative = cytotoxicity, hits mostly cytotoxic. actives 0.76% (n = 410,000). AID 588856
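CellTiter-Glo luminescence gave cytotoxicity after 18 hours at 37 degrees C. The cells were HepG2 CAGA-GFP in 1% FBS DMEM, stimulated with 500 pg/mL TGF-beta after compound addition. %Activity was normalised to no-cell wells (complete cell-killing) and DMSO (no toxicity), and curves were fitted and classified.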
HT1080 IDH1KD tx: kills HT-1080 cells with IDH1 knockdown; HT-1080 IDH1 knockdown viability, ATP luminescence, 48 h; Potency, µM (titrated, usually from 46.1 µM), for the others: top-dose activity, negative = toxicity, usual class: cytotoxic; actives 2% (n = 360,000); AID 686971;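 also: 0% = DMSO wells and -100% = cell-free medium wells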
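CellTiter-Glo luminescence after 48 h compound exposure at 37 degrees C of IDH1-knockdown HT-1080 cells in 5% FBS RPMI. %Activity scaled between DMSO wells and cell-free media wells, with curves fitted and assigned curve classes.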
HT1080-NT tox: kills 2HG-producing HT-1080-NT fibrosarcoma cells | HT-1080-NT fibrosarcoma viability, CellTiter-Glo ATP luminescence, 48 h | Potency, µM (series often up to 46.1 µM), for the others: at the highest dose activity, negative = less viability, usual class: cytotoxic | actives 1.6% (n = 360,000) | AID 686970;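 also: NT is the 2HG producing partner of a matched IDH1 knockdown line; 0% = DMSO-treated cells and -100% = media-only wells without cells; nearly all actives have a fitted effect of over 55% in size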
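A 48-hour cytotoxicity screen used HT-1080-NT cells plated 2 hours before compound delivery. ATP-based CellTiter-Glo luminescence measured viability, normalized to DMSO and no-cell controls.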
The depositor's hits bear a star; ! = not active in a repeat. Hits are enriched below; roughly 3.8% of the tested compounds scored in any of these assays. Calls follow the shape of the dose curve; as a rule, active = well fitted curve in the direction sought with a large enough effect; inconclusive = small, poorly fitted or top-dose-only effect, or another doubt; inactive = no such curve, though single readings can be large; an effect the other way counts as inactive or inconclusive. Potency is read from the fitted curve at half-maximal effect.

`C[N+]1(CC(=O)c2c3ccccc3cc3ccccc23)CCOCC1` gave TGFb inhibitor 3% and HepG2 viability -24%.
Cn1cc([N+](=O)[O-])c(C(=O)Nc2ccc(C3CCCCC3)cc2)n1 was read as ATXN viability inconclusive, TGFb inhibitor inconclusive, ATXN2 expr inh 2%, HepG2 viability -105%, HT1080 IDH1KD tx inconclusive and HT1080-NT tox 23µM*.
CCN(CC)C(=O)[C@H]1CC(CC(=O)NCCN2CCOCC2)C(=O)N2CCc3c([nH]c4ccc(OC)cc34)[C@]12C (stereo partly drawn) was read as ATXN viability inactive, TGFb inhibitor -3%, ATXN2 expr inh 8%, HepG2 viability -2%, HT1080 IDH1KD tx 9% and HT1080-NT tox 9%.
`COc1cccc(/C=N/NC(=O)c2cc3c(OC)c(OC)ccc3[nH]2)c1OC` gave ATXN viability inconclusive, TGFb inhibitor 9%, HepG2 viability 12%, HT1080 IDH1KD tx 6.5µM* and HT1080-NT tox inconclusive.
NS(=O)(=O)c1ccc(NC2=CC(=O)c3ccccc3C2=O)cc1 was read as ATXN2 expr inh -16%.
For COc1ccc(/C=C/c2nccc3c2[nH]c2ccccc23)cc1 the results were TGFb inhibitor -11% and HepG2 viability -39%.
`CCCCCCCCCCCCCCCC[n+]1ccc(C)cc1` gave TGFb inhibitor inconclusive and HepG2 viability -89%.
`O=[N+]([O-])c1cccc(-c2csc(N/N=C/c3cccc(O)c3)n2)c1` gave ATXN viability inconclusive, TGFb inhibitor 1%, ATXN2 expr inh inconclusive, HepG2 viability -1%, HT1080 IDH1KD tx 18µM* and HT1080-NT tox inconclusive.
For Cc1ccc(Oc2nc3c(c(=O)n(Cc4ccccc4)c(=O)n3C)n2C)cc1C the results were ATXN viability inactive, TGFb inhibitor -13%, ATXN2 expr inh -1% and HepG2 viability 1%.
CCC(Cn1nnc2ccccc2c1=O)NC(=O)Nc1cc(C)cc(C)c1 (stereo not drawn) was read as TGFb inhibitor inconclusive and HepG2 viability -14%.
`O=C(Nc1ccc2c(c1)CCCN2C(=O)c1cccs1)c1ccc(F)c(F)c1` gave ATXN viability 25µM*, TGFb inhibitor inconclusive, ATXN2 expr inh inconclusive and HepG2 viability -19%.
`CC(C)(C)CC(C)(C)c1ccc(O)c(Cc2ccc(Cl)cc2Cl)c1` gave ATXN viability 28µM*, TGFb inhibitor inconclusive, ATXN2 expr inh 22µM*!, HepG2 viability -41%, HT1080 IDH1KD tx 18µM* and HT1080-NT tox 3.7µM*.
O=C1/C(=C\c2cc([N+](=O)[O-])ccc2O)SC(=S)N1Cc1ccc(Cl)cc1 was read as TGFb inhibitor -6%, HepG2 viability -60%, HT1080 IDH1KD tx 23µM* and HT1080-NT tox 23µM*.
Screening COc1ccc(-n2cc(CNC3CCN(C)CC3)c(-c3cccc(F)c3)n2)cc1 returned ATXN viability inactive, TGFb inhibitor inconclusive, ATXN2 expr inh inconclusive, HepG2 viability 11µM*, HT1080 IDH1KD tx 21µM* and HT1080-NT tox 21µM*.
Cc1cc(N(C)C)cc(C)c1/C=C/c1ccnc2ccccc12 was read as TGFb inhibitor inconclusive and HepG2 viability -34%.
For Cc1ccccc1-n1c(C)cc(/C=N/Nc2ccc([N+](=O)[O-])cn2)c1C the results were ATXN viability inactive, TGFb inhibitor 7%, ATXN2 expr inh 2%, HepG2 viability -5%, HT1080 IDH1KD tx inconclusive and HT1080-NT tox 23µM*.
